# Measured values as given in ChEMBL document CHEMBL3988442, “University of Dundee, Small-Polar-MMV Screening Library” (2021).
# For some assays here: Results with a measured potency or affinity are listed apart.
# How the values were obtained:
# Design in all cases: scale not given: direction of the effect not stated beside the values
# [1] = target: Protein translocase subunit SecA (Escherichia coli (strain K12)) (UniProt P10408); assay: Assay to Identify E. coli SecA ATPase Inhibitors; type: functional; details: 30 µM
# [2] = target: T1, Ubiquitin-activating enzyme e1, putative (Leishmania donovani (strain BPK282A1)) (UniProt E9BSI1); assay: Leishmania donovani Ubiquitin Activating Enzyme (LdE1); type: functional; details: 30 µM
# T1 sequence (whole entry): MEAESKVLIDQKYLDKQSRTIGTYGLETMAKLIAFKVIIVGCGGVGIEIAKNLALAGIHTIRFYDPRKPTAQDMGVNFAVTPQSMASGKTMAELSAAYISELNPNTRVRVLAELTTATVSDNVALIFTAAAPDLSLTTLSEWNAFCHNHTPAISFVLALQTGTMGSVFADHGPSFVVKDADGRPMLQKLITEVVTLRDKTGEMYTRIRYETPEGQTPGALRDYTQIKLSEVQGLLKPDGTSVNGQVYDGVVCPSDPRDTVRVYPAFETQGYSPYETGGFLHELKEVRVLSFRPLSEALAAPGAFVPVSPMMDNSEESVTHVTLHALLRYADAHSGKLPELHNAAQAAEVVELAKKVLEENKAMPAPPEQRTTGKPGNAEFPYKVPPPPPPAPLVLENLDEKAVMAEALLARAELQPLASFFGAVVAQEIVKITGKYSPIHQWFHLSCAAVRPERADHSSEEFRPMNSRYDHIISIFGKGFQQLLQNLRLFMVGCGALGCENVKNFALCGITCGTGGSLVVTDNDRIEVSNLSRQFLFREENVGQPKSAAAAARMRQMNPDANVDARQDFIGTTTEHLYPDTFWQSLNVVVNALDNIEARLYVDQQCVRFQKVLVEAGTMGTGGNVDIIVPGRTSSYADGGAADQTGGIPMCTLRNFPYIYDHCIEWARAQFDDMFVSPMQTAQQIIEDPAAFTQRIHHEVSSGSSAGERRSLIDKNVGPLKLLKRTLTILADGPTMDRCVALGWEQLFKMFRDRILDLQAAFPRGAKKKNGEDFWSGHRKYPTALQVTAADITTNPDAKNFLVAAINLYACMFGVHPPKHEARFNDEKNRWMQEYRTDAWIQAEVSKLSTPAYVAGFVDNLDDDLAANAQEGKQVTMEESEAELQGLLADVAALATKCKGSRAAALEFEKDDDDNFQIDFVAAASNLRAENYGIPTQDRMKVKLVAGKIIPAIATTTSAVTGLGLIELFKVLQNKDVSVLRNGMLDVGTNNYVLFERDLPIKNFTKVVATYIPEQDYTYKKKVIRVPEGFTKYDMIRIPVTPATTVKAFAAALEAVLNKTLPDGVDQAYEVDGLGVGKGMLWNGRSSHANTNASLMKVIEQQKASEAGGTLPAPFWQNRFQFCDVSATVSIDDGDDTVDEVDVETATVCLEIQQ
# [3] = target: AMP-activated protein kinase, AMPK (Homo sapiens) (UniProt P54646+O43741+P54619+Q9UGJ0+Q9Y478+Q13131+Q9UGI9); assay: AMP-dependent Kinase enzyme assay. An in vitro enzyme assay that detects ADP turnover that is directly proportional to AMPK activity. This uses naive AMPK that is activated during the assay with MK-8722; type: functional; details: 30 µM
# [4] = target: Sialic acid-binding Ig-like lectin 9 (Homo sapiens) (UniProt Q9Y336); assay: Hs-Siglec9 ALPHAscreen SOP 20170721; details: 10 µM
# Trypanosoma cruzi = assay: Trypanosoma cruzi phosphomannomutase and mannose-1-phosphate guanylyltransferase assay; type: functional; details: 10 µM
# [5] = target: T2, Arginase-2, mitochondrial (Homo sapiens) (UniProt P78540); assay: in vitro enzyme assay to detect the production of urea directly proportional to the activity of Arginase II; type: functional; details: 33.3 µM; further: in the data most compounds retested in dose-response had high values
# T2 sequence (whole entry): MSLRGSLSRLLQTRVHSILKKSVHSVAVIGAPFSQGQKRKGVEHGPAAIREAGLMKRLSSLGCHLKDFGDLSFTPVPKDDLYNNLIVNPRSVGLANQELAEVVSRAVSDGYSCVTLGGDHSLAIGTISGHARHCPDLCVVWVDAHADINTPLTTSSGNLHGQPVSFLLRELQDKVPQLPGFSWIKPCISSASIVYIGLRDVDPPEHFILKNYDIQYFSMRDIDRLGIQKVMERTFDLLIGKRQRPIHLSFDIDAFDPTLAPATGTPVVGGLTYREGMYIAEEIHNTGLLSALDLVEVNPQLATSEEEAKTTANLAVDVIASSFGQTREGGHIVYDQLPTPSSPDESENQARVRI
# [6] = target: T3, Proteasome subunit beta (Trypanosoma cruzi) (UniProt O96673); assay: Trypanosoma cruzi proteasome chymotrypsin-like activity (TcProtChymo) assay.; further: in the data most compounds retested in dose-response had high values; type: functional; details: 9.37 µM
# T3 sequence (whole entry): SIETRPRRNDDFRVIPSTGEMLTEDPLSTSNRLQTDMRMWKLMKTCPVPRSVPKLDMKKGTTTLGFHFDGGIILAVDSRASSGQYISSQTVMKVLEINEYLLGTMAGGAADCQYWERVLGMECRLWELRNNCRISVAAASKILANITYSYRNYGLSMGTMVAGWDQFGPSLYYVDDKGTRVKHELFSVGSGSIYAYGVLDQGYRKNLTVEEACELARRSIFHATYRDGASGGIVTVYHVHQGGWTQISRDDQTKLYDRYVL
# Homo sapiens = organism: Homo sapiens; assay: To identify inhibition of the IFN signalling (Jak-Stat) pathway via expression of an eGFP reporter gene under the control of an IFN-stimulated response element (ISRE) containing MxA promoter.; type: functional; details: 30 µM
# [7] = target: T4, Tyrosyl-tRNA synthetase, putative (Trypanosoma cruzi (strain CL Brener)) (UniProt Q4DSP6); assay: Trypanosoma cruzi tyrosyl tRNA synthetase (TcYRS) _High Tyrosine SOP; type: functional; details: 30 µM; further: in the data most compounds retested in dose-response had high values
# T4 sequence (whole entry): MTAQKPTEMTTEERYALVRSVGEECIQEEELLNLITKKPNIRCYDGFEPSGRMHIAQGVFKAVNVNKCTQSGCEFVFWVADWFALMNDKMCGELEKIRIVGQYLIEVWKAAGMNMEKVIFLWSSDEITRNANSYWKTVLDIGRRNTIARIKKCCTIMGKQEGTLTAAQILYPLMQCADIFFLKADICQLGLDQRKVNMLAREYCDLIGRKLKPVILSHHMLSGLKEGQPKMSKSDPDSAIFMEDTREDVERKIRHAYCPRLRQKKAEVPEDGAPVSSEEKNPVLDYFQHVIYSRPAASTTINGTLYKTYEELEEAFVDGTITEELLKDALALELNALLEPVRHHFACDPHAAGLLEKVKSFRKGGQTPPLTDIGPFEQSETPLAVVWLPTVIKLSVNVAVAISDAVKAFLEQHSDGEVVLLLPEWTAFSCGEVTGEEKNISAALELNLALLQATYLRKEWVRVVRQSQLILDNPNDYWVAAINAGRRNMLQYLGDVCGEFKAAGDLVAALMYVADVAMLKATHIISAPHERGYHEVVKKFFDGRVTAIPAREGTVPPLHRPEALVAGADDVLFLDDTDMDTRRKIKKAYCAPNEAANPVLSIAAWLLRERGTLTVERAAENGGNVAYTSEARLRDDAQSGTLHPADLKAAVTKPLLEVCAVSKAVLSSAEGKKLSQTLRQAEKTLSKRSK
# [8] = target: T4, Tyrosyl-tRNA synthetase, putative (Trypanosoma cruzi (strain CL Brener)); assay: Trypanosoma cruzi tyrosyl tRNA synthetase (TcYRS) SOP; type: functional; details: 30 µM
# [9] = target: Chromo domain-containing protein 1 (Saccharomyces cerevisiae (strain ATCC 204508 / S288c) (Baker's yeast)) (UniProt P32657); assay: ScCHD-1 Enzyme Inhibition Assay; type: functional; details: 30 µM; further: in the data most compounds retested in dose-response had high values
# Chromo domain-containing protein 1 (Saccharomyces cerevisiae (strain ATCC 204508 / S288c) (Baker's yeast)), sequence (P32657 whole entry, the tested form may be a part): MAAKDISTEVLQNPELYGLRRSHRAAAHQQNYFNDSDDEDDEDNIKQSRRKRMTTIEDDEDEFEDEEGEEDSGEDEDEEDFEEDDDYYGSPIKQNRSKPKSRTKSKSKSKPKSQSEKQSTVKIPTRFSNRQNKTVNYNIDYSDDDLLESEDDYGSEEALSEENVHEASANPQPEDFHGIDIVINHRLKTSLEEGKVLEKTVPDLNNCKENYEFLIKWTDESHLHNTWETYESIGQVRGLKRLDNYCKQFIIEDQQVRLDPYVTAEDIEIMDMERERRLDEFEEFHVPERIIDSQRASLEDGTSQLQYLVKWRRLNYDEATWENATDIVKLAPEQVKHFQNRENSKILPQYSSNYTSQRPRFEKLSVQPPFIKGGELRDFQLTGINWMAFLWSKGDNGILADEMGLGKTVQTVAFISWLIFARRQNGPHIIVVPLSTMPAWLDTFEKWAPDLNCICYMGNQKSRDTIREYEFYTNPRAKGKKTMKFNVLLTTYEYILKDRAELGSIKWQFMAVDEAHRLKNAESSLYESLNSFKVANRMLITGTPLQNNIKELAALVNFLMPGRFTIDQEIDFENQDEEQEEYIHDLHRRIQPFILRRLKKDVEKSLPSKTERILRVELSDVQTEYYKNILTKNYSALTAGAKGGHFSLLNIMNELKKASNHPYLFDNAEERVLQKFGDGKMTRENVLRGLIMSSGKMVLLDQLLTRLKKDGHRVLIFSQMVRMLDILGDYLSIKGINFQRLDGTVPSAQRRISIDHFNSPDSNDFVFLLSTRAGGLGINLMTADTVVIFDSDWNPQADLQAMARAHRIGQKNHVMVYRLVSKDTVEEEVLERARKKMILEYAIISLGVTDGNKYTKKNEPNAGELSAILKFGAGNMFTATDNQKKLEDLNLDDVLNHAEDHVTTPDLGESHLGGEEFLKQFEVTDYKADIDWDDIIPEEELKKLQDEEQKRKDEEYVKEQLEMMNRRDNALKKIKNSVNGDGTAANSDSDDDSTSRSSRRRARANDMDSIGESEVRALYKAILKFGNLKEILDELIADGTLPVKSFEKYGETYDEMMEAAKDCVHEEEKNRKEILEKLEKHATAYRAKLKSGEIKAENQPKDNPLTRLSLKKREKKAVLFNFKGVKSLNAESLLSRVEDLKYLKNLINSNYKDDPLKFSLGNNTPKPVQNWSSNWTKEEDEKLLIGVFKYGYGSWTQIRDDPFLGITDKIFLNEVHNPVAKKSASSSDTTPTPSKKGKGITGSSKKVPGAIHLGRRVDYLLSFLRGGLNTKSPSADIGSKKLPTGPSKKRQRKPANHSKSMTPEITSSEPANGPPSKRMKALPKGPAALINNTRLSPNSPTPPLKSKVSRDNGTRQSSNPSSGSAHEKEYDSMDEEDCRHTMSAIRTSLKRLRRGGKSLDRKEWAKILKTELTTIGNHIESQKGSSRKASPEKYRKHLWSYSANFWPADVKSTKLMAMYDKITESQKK
# Sialic acid-binding Ig-like lectin 9 (Homo sapiens), sequence (Q9Y336 whole entry): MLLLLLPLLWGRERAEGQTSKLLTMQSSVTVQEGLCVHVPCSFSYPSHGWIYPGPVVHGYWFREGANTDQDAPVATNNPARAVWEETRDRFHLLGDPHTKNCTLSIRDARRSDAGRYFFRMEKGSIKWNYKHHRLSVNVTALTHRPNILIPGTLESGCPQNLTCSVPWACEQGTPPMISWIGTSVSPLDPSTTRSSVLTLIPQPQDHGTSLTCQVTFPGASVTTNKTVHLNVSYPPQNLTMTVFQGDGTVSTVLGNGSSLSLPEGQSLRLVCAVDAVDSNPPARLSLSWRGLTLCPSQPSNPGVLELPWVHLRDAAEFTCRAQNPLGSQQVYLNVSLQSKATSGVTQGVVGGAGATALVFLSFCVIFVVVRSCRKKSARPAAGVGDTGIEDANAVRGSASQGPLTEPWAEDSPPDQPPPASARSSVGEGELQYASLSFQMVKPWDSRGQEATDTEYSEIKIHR
# Protein translocase subunit SecA (Escherichia coli (strain K12)), sequence (P10408 whole entry): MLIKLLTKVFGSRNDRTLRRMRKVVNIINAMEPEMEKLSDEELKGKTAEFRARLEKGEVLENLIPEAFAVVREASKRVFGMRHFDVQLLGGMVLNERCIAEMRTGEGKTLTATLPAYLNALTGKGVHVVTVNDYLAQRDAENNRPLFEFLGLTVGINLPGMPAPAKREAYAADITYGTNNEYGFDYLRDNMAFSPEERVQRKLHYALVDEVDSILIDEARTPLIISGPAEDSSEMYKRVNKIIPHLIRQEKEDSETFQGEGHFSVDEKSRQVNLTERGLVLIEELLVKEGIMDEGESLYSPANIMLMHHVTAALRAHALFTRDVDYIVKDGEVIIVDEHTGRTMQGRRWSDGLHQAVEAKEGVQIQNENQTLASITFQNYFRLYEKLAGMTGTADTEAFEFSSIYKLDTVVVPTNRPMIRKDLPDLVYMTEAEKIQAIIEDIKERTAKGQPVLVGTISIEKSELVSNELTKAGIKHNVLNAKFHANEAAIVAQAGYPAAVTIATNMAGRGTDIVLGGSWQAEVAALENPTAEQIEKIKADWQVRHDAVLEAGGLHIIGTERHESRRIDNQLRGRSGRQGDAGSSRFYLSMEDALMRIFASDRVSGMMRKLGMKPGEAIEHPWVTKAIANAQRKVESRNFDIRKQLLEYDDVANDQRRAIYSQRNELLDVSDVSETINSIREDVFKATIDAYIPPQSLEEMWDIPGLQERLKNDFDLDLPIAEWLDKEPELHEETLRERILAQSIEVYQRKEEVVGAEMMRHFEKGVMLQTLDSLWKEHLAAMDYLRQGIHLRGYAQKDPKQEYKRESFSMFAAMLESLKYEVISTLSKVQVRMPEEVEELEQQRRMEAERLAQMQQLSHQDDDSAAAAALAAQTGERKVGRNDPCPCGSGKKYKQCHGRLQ
Compound,Percent Effect [1] [%],Percent Effect [2] [%],Percent Effect [3] [%],Percent Effect [4] [%],Percent Effect (Trypanosoma cruzi) [%],Percent Effect [5] [%],Percent Effect [6] [%],Percent Effect (Homo sapiens) [%],Percent Effect [7] [%],Percent Effect [8] [%],Percent Effect [9] [%]
CCN1CCN(C2CCN(Cc3ncc(C(C)(C)C)o3)CC2)C1=O,-2.95,-7.79,6.42,7.85,1.47,-1.47,7.2,-13.2,6.67,7.06,-19.1
Cc1cc(N2CCCCCC2)n2nc(C)c(C)c2n1,-1.9,4.17,-3.08,0.107,12.2,-0.883,23.3,3.63,0,12.8,-7.26
COc1ccc2c(c1)CC(NC(=O)NCc1cccs1)CO2 (stereo not given),2.24,7.79,5.45,-2.89,-5.62,-112,5.4,5.91,2.12,8.97,-2.81
CCCn1nc(C)c(CNC(=O)C2COc3c(cccc3OC)C2)c1C (stereo not given),-3.57,2.74,-2.55,6.74,1.19,-5.59,15.5,10.2,6.25,16.1,-3.25
Cc1nn(CC(C)C)c(N(C)C)c1CNCc1cccc2c1OCO2,3.79,13.5,-13.1,-3.94,-8.02,-12,16.9,13.9,7.39,11.1,-4.83
O=C(NCC1CCOC1)c1cc(-c2cccc(Cl)c2)on1 (stereo not given),-3.92,18.2,1.45,3.45,0,4.27,16.7,14.6,5.83,14.6,-5.69
NC(=O)c1ccc(CN2CCCC(O)C2)cc1 (stereo not given),-2.93,13.5,-3.22,-5.21,4.69,37.5,17.2,0.641,5.94,15.8,-0.618
O=C(CS(=O)(=O)CC1CCCCC1)NC1CCCCNC1=O (stereo not given),-5.08,2.6,-1.46,5.38,4.49,-6.05,-2.7,-1.34,0,9.76,83.8
Cc1n[nH]c(C2CN(C(=O)CCc3ccco3)CCO2)n1 (stereo not given),-1.8,7.89,9.83,-2.52,3.6,3.55,21,21.1,2.13,7.79,-3.66
CC(CNc1cncc(-n2cccn2)n1)N(C)c1ccccc1 (stereo not given),-0.428,0,9.04,7.11,0.374,0.712,1.52,51.6,0.971,0,-6.86
